High-throughput results from PubChem.
Only some compounds are listed: those with a hit (about 17% of all), similar ones and a draw of the others.
HepG2 tox = qHTS for Inhibitors of TGF-b: Cytotox Counterscreen; 410,000 compounds, 0.76% hits; Potency, µM (highest dose often 46.1 µM), actives largely listed as cytotoxic; HepG2 CAGA-GFP viability, ATP luminescence, 18 h
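HepG2 CAGA-GFP cells (1000/well, DMEM with 1% FBS) received compound, then TGF-beta at 500 pg/mL final, and were incubated 18 hours at 37 degrees C. Viability was read by CellTiter-Glo luminescence. Media-only wells were set as complete cell-killing and DMSO as no toxicity.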
TDP1 cell noCPT = qHTS for Inhibitors of human tyrosyl-DNA phosphodiesterase 1 (TDP1): qHTS in cells in absence of CPT | DT40 Tdp1-/- hTDP1 cells, no CPT, ATP luminescence, 48 h | Potency, µM (titrated, usually from 46.2 µM), usual class: inhibitors | 420,000 compounds, 15% hits; also: nearly all actives have a fitted effect of over 55% in size
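Seeded 400 DT40-hTDP1 cells/well (vehicle DMSO, no 20 nM CPT); pinned compounds; ≥48 hr at 37 °C; CellTiter-Glo luminescence as viability measure.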
DT40 TDP1 CPT = qHTS for Inhibitors of human tyrosyl-DNA phosphodiesterase 1 (TDP1): qHTS in cells in presence of CPT; chicken DT40 Tdp1-/-;hTDP1 cells + 20 nM CPT, ATP luminescence, 48 h; Potency, µM (highest dose often 46.2 µM), hits mostly inhibitors; 420,000 compounds, 12% hits; AID 686979, 2013; also: nearly all actives have a fitted effect of over 55% in size
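Chicken DT40 Tdp1-/- cells complemented with human TDP1, 400 cells/well, exposed to compounds plus 20 nM camptothecin for at least 48 h at 37 C; viability read as ATP content by CellTiter-Glo luminescence.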
ATXN2 expr inh = Primary qHTS for Inhibitors of ATXN expression; 360,000 compounds, 0.72% hits; AID 1745845, 2022; Potency, µM (top dose mostly 57 µM), actives largely listed as inhibitors; HEK-293 ATXN2-luciferase reporter, luminescence, 24 h; also: nearly all actives have a fitted effect of over 55% in size
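qHTS (up to 57 uM final) was run with 24 h compound exposure of reporter cells at 37 °C. Each well was multiplexed: SteadyGlo luminescence measured ATXN2-luciferase expression after a fluorogenic Gly-Phe-AFC viability readout (25 uM final).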
TGFb SMAD3 inh = qHTS for Inhibitors of TGF-b | Potency, µM (series often up to 46.1 µM), most hits filed as inhibitors | HepG2 CAGA-GFP TGF-b/SMAD3 reporter, GFP fluorescence, 18 h; TGF-beta stimulated, 500 pg/mL final | AID 588855, 2011 | 410,000 compounds, 1.2% hits; also: nearly all actives have a fitted effect of over 65% in size
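Inhibition was scored as loss of TGF-beta-induced (500 pg/mL final, 18 hours, 37 degrees C) GFP in HEPG2 cells carrying a CAGA-GFP reporter, in DMEM with 1% FBS. Well GFP was summed per cell; Activity was normalised to unstimulated and stimulated DMSO wells, then concentration-response fitting.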
ATXN viability = Viability Counterscreen for Primary qHTS for Inhibitors of ATXN expression; S2 cells (HEK-293 line with an ATXN2-luciferase reporter) viability, CellTiter-Fluor protease fluorescence, 24 h; AID 651635, 2014; 400,000 compounds, 0.49% hits; Potency, µM (series often up to 56.7 µM), usual class: cytotoxic; also: nearly all actives have a fitted effect of over 40% in size
A number is an active result; – = inactive; ? = inconclusive; · = no result shown; ! = not active in a repeat; [ ] = another dose, or the depositor's remark. Calls follow the shape of the dose curve; as a rule, active = well fitted curve in the direction sought with a large enough effect; inconclusive = small, poorly fitted or top-dose-only effect, or another doubt; inactive = no such curve, though single readings can be large; an effect the other way counts as inactive or inconclusive.

SMILES	HepG2 tox	TDP1 cell noCPT	DT40 TDP1 CPT	ATXN2 expr inh	TGFb SMAD3 inh	ATXN viability
O=C(Nc1cccc(Oc2ccccc2)c1)C1Cc2c(-c3ccco3)ccnc2O1 (stereo not given)	–	?	?	–	–	–
CCCCCCc1ccc(C(=O)CCN(C)C)cc1	·	·	·	·	–	·
O=C(OC(C(=O)NC1CCCCC1)c1ccccc1F)c1ccco1 (stereo not given)	–	–	–	–	–	–
CC[C@]1(c2ncc[nH]2)Cc2ccccc2O1	·	24µM	?	·	·	·
COC(=O)c1ccc(CNC(=O)CSc2nc3sc(C)c(C)c3c(=O)n2C)o1	–	–	–	–	–	–
Cc1cccc(C)c1NC(=O)Cn1c(=O)c2cccn2c2ccccc21	–	–	?	–	–	–
N#Cc1cc(-c2ccccc2)cnc1Cl	–	–	–	–	–	–
CN1CCN(C(=O)/C(=C/c2ccccc2)c2ccccc2)CC1	–	–	–	–	–	–
CCOc1ccc(CCN2C(=O)C(=O)N([C@@H](Cc3ccc(O)cc3)CN3CCC[C@H]3CN3C(=O)C(=O)NC[C@@H]3Cc3ccccc3)C[C@@H]2Cc2ccc(O)cc2)cc1	·	?	?	–	·	–
CC(C)(C)NC(=O)[C@]1(C)CCC[C@@]2(C)C3CC[C@@]4(C)C[C@]3(CCC21)CC4=O (stereo not given in full)	–	–	?	–	–	–
CC1CCN(C(=O)CSc2c3c(nc4cc(Cl)ccc24)CCCC3)CC1	11.2µM	?	?	?	?	?
Cc1ccc(N=C2NC(=O)/C(=C/c3cccs3)S2)cc1C	–	10.3µM	13µM	–	–	–
O=C(COc1ccccc1)Nc1ccc2nc(SCC(=O)N3CCCC3)sc2c1	–	23.1µM	?	·	?	·
Cc1ccc(NC(=O)CCc2c(C)nn(-c3ccc(N4CCCCC4)nn3)c2C)cc1F	–	?	?	–	?	–
O=C(CSc1nnc(-c2ccc(Cl)cc2)n1Cc1ccco1)c1cccs1	–	21µM	?	–	–	–
CCCCN(CCCC)S(=O)(=O)c1c(C)[nH]c(=O)[nH]c1=O	–	–	–	–	–	?
COc1cc(C(=O)Nc2ccc3nc(N4CCOCC4)sc3c2)cc(OC)c1OC	–	?	?	–	–	–
CCc1ccc(NC(=O)C(C)OC(=O)/C=C/c2ccc(O)c(OC)c2)cc1 (stereo not given)	–	?	?	–	–	–
N#Cc1ccc(C23CC4(C2)[C@H](CN(Cc2ccc(-c5ccccc5)cc2)[C@@H]4c2ccccc2)C3c2ccc(C(F)(F)F)cc2)cc1 (stereo not given in full)	–	?	16µM	–	–	–
Cc1ccc2oc(-c3cc(NC(=O)c4oc5ccccc5c4C)ccc3Cl)nc2c1	–	–	0.016µM	–	–	–
CN(Cc1ccco1)c1ncnc2ccc(-c3cccc(C#N)c3)cc12	·	23.1µM	23.1µM	·	·	·
CCOC(=O)c1ccc(NC(=S)N2CCSC2c2ccc(Cl)cc2)cc1 (stereo not given)	–	16µM	?	–	–	?
CN(C)c1ccc(/C=C/c2ccncc2)cc1	–	25.9µM!	–	–	–	–
COc1ccc(C2Nc3ccccc3C(=O)N2c2ccccc2)cc1COc1ccc(NC(C)=O)cc1 (stereo not given)	–	?	?	·	–	·
Cc1c(C(=O)NCCN(C)C)oc2c1-c1nn(Cc3cccc(Cl)c3)cc1CC2	–	?	?	·	–	·
SMILES	HepG2 tox	TDP1 cell noCPT	DT40 TDP1 CPT	ATXN2 expr inh	TGFb SMAD3 inh	ATXN viability
O=C(Nc1ccc(N2CCN(C(=O)c3ccco3)CC2)cc1)c1ccc(F)cc1	–	21µM	?	–	–	–
Clc1cccc(Cl)c1CNc1ccc(N2CCCC2)cc1	–	16µM	6.5µM	–[11.3 µM]	–	–
COc1ccc(CCN(C)CC(=O)Nc2cc(C)nc3ccccc23)cc1OC	–	?	?	–	–	?
Nc1nc2ncccc2cc1C(=O)NCCc1cccs1	·	13µM	23µM	–	·	–
CN(C)c1cc(-c2cccc(NS(C)(=O)=O)c2)ncn1	·	–	–	·	·	·
CCCCCSc1nc2c(cnn2-c2ccc(F)cc2)c(=O)[nH]1	–	23µM	?	–	–	–
CCOc1ccc(C2C(C(=O)c3cccs3)=C(O)C(=O)N2CCCn2ccnc2)cc1 (stereo not given)	–	–	–	–	–	–
CC(=O)Nc1cccc(OCCOc2cccc([N+](=O)[O-])c2)c1	–	–	–	–	–	–
CCOC(=O)c1ccc(NC(=O)Cn2ncc3c(C)n(Cc4ccccc4F)c(C)c3c2=O)cc1	–	–	–	·	–	·
CCCN1CCC(=O)N([C@H](CSc2ccc(OC)cc2)CC(C)C)CC1	–	?	?	–	–	–
COc1ccc(N2CCN(c3ccc(NC(=O)NN)cc3)CC2)cc1	–	–	–	–	–	–
CCc1nc2ccc(C(=O)NCCCN3CCCC3=O)cn2c1N(CC)CCN(C)C	–	–	–	–	–	–
O=C(NCc1ccc(Cl)cc1)c1cc2cccc3c2n1CCS3	–	16.4µM	?	·	?	·
C=CC[C@H](CC(=O)N[C@H](CO)Cc1ccccc1)C(=O)N[C@@H](COC(=O)[C@H](CC=C)CC(=O)OC(C)(C)C)Cc1c[nH]c2ccccc12	–	23µM	21µM	?	?	?
Cn1cccc1/C=C1/SC(=S)N(CC(=O)O)C1=O	–	–	–	–	–	?
COc1ccc(N=c2ssnc2Cl)cc1	–	9.2µM	7.31µM	–	–	?
Nc1ncnc2c1ncn2[C@@H]1O[C@H](C(=O)Nc2ccc(Oc3ccccc3)nc2)[C@@H](O)[C@H]1O	–	–	–	–	–	–
Cc1ccc(Cl)cc1-n1nnc(-c2nc(-c3ccc4c(c3)OCO4)no2)c1C	–	21µM	?	–	–	–
O=C(COCc1cc(-c2ccc3c(c2)OCO3)on1)NCc1ccccc1Cl	–	?	–	·	–	·
CNC(=S)N/N=C/c1cccc(OCc2ccccc2F)c1	–	23µM	?	–	?	–
Cn1c(=O)c2c(nc(CN3CCN(c4ccccc4)CC3)n2CCc2ccccc2)n(C)c1=O	–	23µM	23µM	–	–	–
COc1ccc(OC)c(NC(=O)c2cc(C3CC3)nc3c2c(C)nn3-c2ccc(C)cc2)c1	–	?	26µM	–	–	–
O=C(CSc1n[nH]c(-c2ccc(F)cc2)n1)N1CCN(c2ccc(F)cc2)CC1	–	23µM	16µM	·	–	·
Cc1ccc(C)c(Cn2c3ccccc3c3cnn(CC(=O)NCC(C)c4ccccc4)c(=O)c32)c1 (stereo not given)	–	23.1µM	13µM	–	–	–
CCC1CN(CCC(=O)N2CCCN(C(=O)c3ccco3)CC2)Cc2cc(OC)ccc2O1 (stereo not given)	·	–	–[9.04 µM]	·	·	–
COc1ccc(NC(=O)O[C@@H](C)[C@@H]2CN3CCc4c([nH]c5ccc(-c6ccc(OC)cc6)cc45)[C@@H]3C[C@@H]2N(C)C(=O)Nc2ccc(OC)cc2)cc1	–	13µM	?	?	?	?
C=CCNC(=O)c1onc(CSc2cc(C)cc(C)c2)c1C(=O)NCC=C	–	18µM	?	–	?	–
